Measured values: PubChem BioAssay AID1619 (SRMLSC, 2009)
Out of some 220,000 compounds screened, about 830 (0.38%) were called active.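 How the source made its calls: active means compound inhibiting the enzyme by more than half at any dose during confirmatory dose-response retesting; inconclusive means strong single-dose inhibitors picked by rank but not retested; inactive means the rest.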 The list is a sample of the results. Entries with a potency or affinity are not part of this list.

target: Leucine aminopeptidase (Plasmodium falciparum (isolate 3D7)) (UniProt Q8IL11); experiment: P. falciparum M17LAP inhibitors, primary screen, biochemical, fluorogenic H-Leu-NHMec substrate, 1536-well (AID 1619); conditions: recombinant M17LAP, H-Leu-NHMec fluorogenic kinetic assay; at 30 µM; active compounds read high;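 further: plate controls were full reaction with DMSO carrier for no effect and no enzyme background for full effect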
Sequence (Q8IL11 whole entry, looked up): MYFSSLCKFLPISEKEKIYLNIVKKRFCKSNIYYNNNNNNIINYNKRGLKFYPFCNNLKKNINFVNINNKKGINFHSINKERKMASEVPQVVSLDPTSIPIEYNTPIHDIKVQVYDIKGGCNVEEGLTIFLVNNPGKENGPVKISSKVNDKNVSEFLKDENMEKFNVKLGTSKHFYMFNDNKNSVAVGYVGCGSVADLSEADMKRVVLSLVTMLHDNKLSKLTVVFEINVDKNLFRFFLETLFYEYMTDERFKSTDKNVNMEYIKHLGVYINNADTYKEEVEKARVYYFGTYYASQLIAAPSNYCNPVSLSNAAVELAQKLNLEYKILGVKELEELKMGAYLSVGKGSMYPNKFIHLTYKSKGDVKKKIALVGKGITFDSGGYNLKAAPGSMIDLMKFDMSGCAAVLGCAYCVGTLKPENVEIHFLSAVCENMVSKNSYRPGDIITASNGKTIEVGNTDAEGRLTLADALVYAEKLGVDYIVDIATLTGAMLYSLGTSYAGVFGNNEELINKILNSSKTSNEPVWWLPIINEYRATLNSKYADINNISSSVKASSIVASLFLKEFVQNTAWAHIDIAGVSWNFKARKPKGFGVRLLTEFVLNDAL

inhibition, inactive:
Nn1c(SCc2ccccc2F)nnc1-c1ccncc1 1.35%, CCOC(=O)c1sc(NC(=O)Cn2nnc3sc4c(c3c2=O)CCCC4)nc1C -3.69%, C=CCn1c(CNC(=O)c2ccco2)nnc1SCC(=O)Nc1cccc(F)c1 14.5%, Cn1c(CNC(=O)c2ccco2)nnc1SCC(=O)Nc1cccc(Br)c1 7.38%, CCCn1cnc2c(=S)nc(N)[nH]c21 16.6%, Nc1nc(N2CCOCC2)nc2ccccc12 -12%, CC(C)c1ccc(-c2nc(N3CCCC3)nc3n[nH]c(N)c23)cc1 27.7%, COc1ccc(-c2cc(C(F)(F)F)nc(N3CCOCC3)n2)cc1 4.95%, COc1ccc(N2CCN(c3nc(Cl)nc(N4CCOCC4)n3)CC2)cc1 11.3%, c1ccc(-c2nnc(N3CCOCC3)nc2-c2ccccc2)cc1 5.71%, CC(C)c1ccc(-c2nc(N3CCCCCC3)nc3n[nH]c(N)c23)cc1 35.4%, COCCNC(=S)NNc1ccccc1[N+](=O)[O-] 0.4%, CC(C)=NOc1nc(N2CCOCC2)nc(N2CCOCC2)n1 -6.17%, CCOC(=O)Cn1nnnc1CN(Cc1ccccc1)Cc1cc2cc(CC)ccc2[nH]c1=O -7.17%, CCOC(=O)c1sc(NC(=O)CC)c(C#N)c1C -11.2%, O=C(CN1C(=O)CCC1=O)Nc1ccc(Cc2ccc(NC(=O)CN3C(=O)CCC3=O)cc2)cc1 1.75%, Cc1ccc(NC(=O)Cn2nnc3ccccc3c2=O)cc1C -2.19%, O=C(Cn1cnc2ccccc2c1=O)Nc1ccc2c(c1)OCCO2 5.1%, COC(=O)c1ccc(C)c(NC(=O)Cn2cnc3ccccc3c2=O)c1 54.1%, COc1ccc(NC(=O)Cn2cnc3ccccc3c2=O)cc1OC 14.4%, N#Cc1c(NC(=O)CCn2cnc3ccccc3c2=O)oc(-c2ccccc2)c1-c1ccccc1 -1.46%, Cc1ccc(NC(=O)Cn2nnc3ccccc3c2=O)cc1 -0.57%, N#Cc1c(NC(=O)CSc2ccccn2)oc(-c2ccccc2)c1-c1ccccc1 3.85%, O=C(Cn1cnc2cc([N+](=O)[O-])ccc2c1=O)Nc1ccc2c(c1)CCC2 25.1%, COC(=O)c1ccc(NC(c2ccc(Cl)cc2)P(=O)(OC)OC)cc1 (stereo unspecified) 4.43%, CS(=O)(=O)N(CC(=O)Nc1ccc(S(=O)(=O)N2CCCC2)cc1)c1ccccc1 1.45%, Cn1c(SCC(=O)C(C)(C)C)nnc1-c1ccc(F)cc1 0.55%, CN(O)/C=C/C(=O)c1ccc(Br)cc1 -3.22%, C[C@@H]1C[C@H](O)c2cc(Cl)ccc2N1 5.04%, CCOC(=O)C1(CCCc2ccccc2)CCN(C(=O)CCc2cnccn2)CC1 -4.8%, COc1ccc(-c2cc(=O)oc3cc(OCC(C)=O)ccc23)cc1 10.9%, CC(Oc1ccc2c(-c3ccccc3)cc(=O)oc2c1)C(=O)O (stereo unspecified) 36.3%, N#C/C(=C\c1cn[nH]c1-c1ccccc1Br)C(=O)O 4.87%, CCCc1cc(=O)n2[nH]c(NCc3ccccc3Cl)nc2n1 23%, Cc1cccc(N(C(=O)c2csnn2)C(C(=O)NC(C)(C)C)c2cccs2)c1 (stereo unspecified) 9.85%, CCc1nc(N2CCN(C(C)=O)CC2)c(C#N)c2c1COC(C)(C)C2 -49.5%, O=C(c1cnn(-c2ccccc2)c1)c1ccccc1O -6.3%, O=C(c1cnn(C(=O)c2ccc(O)cc2)c1)c1ccccc1O -4.26%, CCCc1nnc(SCc2ccc(OC)cc2)n1N 9.43%, COc1ccc(-c2nc(-c3cccc(C(F)(F)F)c3)no2)cc1OC -5.65%, Cc1cccc(NC(=O)COc2ccc(/C=C\c3[nH]c(=O)[nH]c(=O)c3[N+](=O)[O-])cc2)c1 23.7%, CNC(=O)CSc1nc(-c2ccccc2)c(-c2ccccc2)o1 3.38%, NC(=O)CSc1nc(-c2ccccc2)c(-c2ccccc2)o1 -9.73%, CC(C)C(=O)Nc1ccc(NC(=O)c2ccccn2)cn1 7.94%, CNC(=O)c1sccc1S(=O)(=O)Cc1c(Cl)cccc1Cl 0.44%, CCOC(=O)c1sc(NC(=O)C2C3C=CC(C3)C2C(=O)O)nc1C (stereo unspecified) 3.83%, CCOC(=O)c1c(NC(=O)C2CC2)sc(C)c1CC -1.68%, CCOC(=O)c1c(NC(=O)C2C3C=CC(CC3)C2C(=O)O)sc(C)c1C (stereo unspecified) 46.5%, COC(=O)c1cc(C)sc1NC(=O)C1C2C=CC(CC2)C1C(=O)O (stereo unspecified) 47%, CCOCCCn1c(=O)c(NC(=O)c2ccc(OCC)cc2)c2n(c1=S)CCCCC2 10.1%, O=C(NCC1CCCO1)C1C2C=CC3(CN(Cc4cccs4)C(=O)C13)O2 (stereo unspecified) 15.4%, O=C(NC1CCCC1)C1C2C=CC3(CN(Cc4cccs4)C(=O)C13)O2 (stereo unspecified) -3.35%, Cc1ccc(S(=O)(=O)N(C)CCCC(=O)NC(C)(C)C)cc1 -1.26%, O=C1CN(S(=O)(=O)c2ccc(Cl)cc2)CC(=O)N1CCc1ccccc1 -1.31%, COc1ccc(C2=Nn3c(nnc3-c3ccccc3OC)SC2)cc1OC 26.3%, CCOc1ccc(C2=Nn3c(nnc3-c3ccccc3OC)SC2)cc1 8.39%, CC(=O)Nc1nc(CCN2C(=O)c3ccccc3C2=O)cs1 0.9%, Cc1cccc2cc(C(c3nnnn3CC3CCCO3)N3CCCc4ccccc43)c(=O)[nH]c12 (stereo unspecified) 10.5%, CC(C)c1ccc(O)c(NC(=O)c2cccnc2)c1 7.21%, CN1C2CCC1/C(=C\c1ccccc1)C(=O)/C2=C\c1ccccc1 5.66%, CN1C2CCC1/C(=C\c1ccccc1Cl)C(=O)/C2=C\c1ccccc1Cl 3.79%, O=c1[nH]cnc2scc(-c3cccs3)c12 -7.24%, COc1ccc(Cl)cc1S(=O)(=O)n1nnc2ccccc21 49%, COc1ccc(OC)c(S(=O)(=O)n2nnc3ccccc32)c1 56.9%, O=S(=O)(Nc1cccc(-c2ccc3nncn3n2)c1)c1ccc(Cl)s1 26.4%, CN(C)c1cccc(-c2nnc(SCCCC#N)o2)c1 -3.34%, CCOC(=O)Cc1csc(NC(=O)NC2(C(F)(F)F)Oc3ccccc3O2)n1 6.11%, CCOC(=O)Cc1csc(NC(=O)NC2(C(F)(F)F)Oc3ccc(Cl)cc3O2)n1 (stereo unspecified) 52.5%, C=CCn1c(COC)nnc1SCC(=O)c1ccc(F)cc1 -1.58%, CC(C)(C)c1ccc(C(=O)NN2C(=O)CSC2=S)cc1 5.92%, Cc1ccc(C(=O)NN2C(=O)CSC2=S)cc1 33.1%, COc1ccccc1CNC(=O)CN1C(=O)C(C)N(c2ccc(C)cc2)C1=O (stereo unspecified) -0.45%, O=S(=O)(Nc1nc2ccccc2nc1NCC1CCCO1)c1cccc(Cl)c1 (stereo unspecified) 12.2%, Cc1ccc(Nc2nc3ccccc3nc2Nc2c(C)n(C)n(-c3ccccc3)c2=O)cc1 -3.59%, Cc1c(NS(=O)(=O)c2ccccc2)c(=O)n(-c2ccccc2)n1C -14.2%, Cc1c(Nc2nc3ccccc3nc2NS(=O)(=O)c2cccs2)c(=O)n(-c2ccccc2)n1C 35.4%, Cc1c(Nc2nc3ccccc3nc2N2CCN(c3ccccc3)CC2)c(=O)n(-c2ccccc2)n1C 9.74%, O=S(=O)(Nc1nc2ccccc2nc1NCCO)c1cccc(Cl)c1 45%, Cc1ccc(N(Cc2cc3ccccc3[nH]c2=O)S(=O)(=O)c2ccccc2)cc1 9.01%, CCN(CC)C(=O)CSc1nnc(-c2ccc(S(=O)(=O)N3CCCC3)cc2)o1 -8.97%, CCOC(=O)C1=NNC2C(=O)N(Cc3ccccc3)C(=O)C12 (stereo unspecified) 5.31%, COC(=O)C1=C(C)N(c2ccc(OC)cc2)C(C)=C(C(=O)OC)C1c1ccc(OC)cc1 -14.2%, Cc1nc2ccccc2c2c1C(=O)NC2=O -0.48%, CCOC(=O)C1CCN(c2cc(=O)n(C3CCCCC3)c(=O)[nH]2)CC1 7.51%, CS(=O)(=O)N(CC(=O)Nc1ccc(S(=O)(=O)N2CCOCC2)cc1)c1ccccc1Cl 12.3%, COc1ccccc1Cn1[nH]nnc1=S 5.05%, COc1ccc([C@H]2[C@H](C(=O)OC(C)(C)C)N3N=Cc4ccccc4C3C23C(=O)c2ccccc2C3=O)c(OC)c1 (stereo partly specified) 34.9%, COc1ccc([C@H]2[C@H](C(=O)OC(C)(C)C)N3N=Cc4ccccc4C3C23C(=O)c2ccccc2C3=O)cc1OC (stereo partly specified) 21.8%, CC(C)CCn1nnnc1C(c1ccc(N(C)C)cc1)N1CCN(C(=O)c2ccco2)CC1 (stereo unspecified) 8.08%, COC(=O)c1cc(NC(=O)C2CC2)cc(C(=O)OC)c1 4.68%, O=C(O)c1ccc(NC(=O)C2CC=CCC2C(=O)O)cc1 (stereo unspecified) 2.25%, O=C(O)C1CC=CCC1C(=O)Nc1cccnc1 (stereo unspecified) 20.5%, COC(=O)c1cc(C)sc1NC(=O)C1CC=CCC1C(=O)O (stereo unspecified) 36.3%, O=C(NNC(=O)C1CC1c1ccccc1)Nc1cccc(Cl)c1 (stereo unspecified) -2.69%, CC1=C(C)CC(C(=O)NNC(=O)c2cccc(Cl)c2)C(C(=O)O)C1 (stereo unspecified) 27.5%, O=C(O)C1CC=CCC1C(=O)NNc1ccccc1 (stereo unspecified) 1.11%
